hgDAF12 agonist = agonists of H. glycines DAF-12 nuclear receptor. activation, % at 6.8 µM. HEK293 GAL4-hgDAF12 UAS-luciferase reporter, agonist luminescence; normalized to butyrate control. 370,000 tested, 1.8% active;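 active means activation above a cutoff set at the mean of all screened compounds plus 3 SD, cut at about 10% in these data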
ssDAF12 agonist = activators of S. stercoralis DAF-12 nuclear receptor. activation, % at 6.8 µM. AID 652126. HEK293 ssDAF-12/GRIP1 lit1-tk-luc reporter, luminescence; % of 3 µM dafachronic acid response. 370,000 tested, 1% active;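 active means activation above the mean over all tested compounds plus 3 SD, cut at about 0.9% in these data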
DAX1 inh-1 = inhibits human nuclear receptor DAX1; HEK293 Gal4-DAX1 luciferase reporter, luminescence; inhibition, % at 6.75 µM; 340,000 tested, 0.99% active; AID 504766;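 active means inhibition above the mean over all tested compounds plus 3 SD, cut at about 4.2% in these data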;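 further: inhibition shows as a rise in luminescence from relieved DAX1 repression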
DAX1 inh-2 = inhibitors of DAX1 repression of SF-1 activated StAR promoter | HEK293T StAR-luciferase reporter, SF-1/DAX-1 repression relief | inhibition, % at 6.8 µM | 370,000 tested, 1.1% active | AID 652010;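 active means inhibition above the mean over all tested compounds plus 3 SD, cut at about 3.6% in these data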;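 further: higher inhibition means more luminescence from relief of DAX-1 repression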
hcDAF12 agonist = activators of H. contortus DAF-12 nuclear receptor; activation, % at 6.8 µM; 370,000 tested, 1.4% active; AID 652067; HEK293 hcDAF-12 lit1-tk-luc reporter, luminescence; 0% DMSO, 100% Δ7-dafachronic acid;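 active means activation above the mean of all tested compounds plus 3 SD, cut at about 5.5% in these data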
hgDAF12 ag = confirmation of H. glycines DAF-12 agonists; shares compounds with hgDAF12 agonist; HEK293 GAL4-hgDAF12 luciferase reporter, agonist mode; percent of butyrate response; activation, % at 6.8 µM; 3,300 tested, 80% active;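 active means mean activation over triplicate wells above the hit cutoff derived from the earlier primary screen, cut at about 11% in these data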
LXRb DAF12 ctr = activates human LXR-beta, counter-screen for DAF-12 agonists | activation, % at 6.8 µM | HEK293 Gal4-LXR luciferase reporter, 24 h | 3,300 tested, under 10 active | shares compounds with hgDAF12 agonist;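 active means mean activation of the triplicate above a set limit carried over from the primary screen, none filed active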
Target sequence (P55055 whole entry, looked up, the tested form may be a part): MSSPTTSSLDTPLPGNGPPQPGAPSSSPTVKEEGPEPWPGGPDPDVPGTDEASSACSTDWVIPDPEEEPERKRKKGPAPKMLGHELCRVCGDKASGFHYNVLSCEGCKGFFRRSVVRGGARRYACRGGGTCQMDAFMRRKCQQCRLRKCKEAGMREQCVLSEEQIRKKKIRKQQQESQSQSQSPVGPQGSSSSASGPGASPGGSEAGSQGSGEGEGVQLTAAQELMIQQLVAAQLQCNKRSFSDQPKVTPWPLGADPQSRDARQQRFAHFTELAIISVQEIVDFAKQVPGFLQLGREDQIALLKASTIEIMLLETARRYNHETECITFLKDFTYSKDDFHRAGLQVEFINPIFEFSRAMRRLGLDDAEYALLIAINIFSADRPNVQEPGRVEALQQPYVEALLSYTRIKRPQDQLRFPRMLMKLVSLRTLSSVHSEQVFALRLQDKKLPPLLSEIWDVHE
Each line names hits and unclear results; the compound was inactive in the other large screens (follow-up assays come after a bar, where shown). Rows were chosen to be rich in hits. Some 4.1% of all compounds tested hit in one or more screens of this group.

Cc1nc(NC(=O)c2ccccc2)sc1C	hgDAF12 agonist 14, ssDAF12 agonist 1.0 | hgDAF12 ag 16 | LXRb DAF12 ctr inactive
COC(=O)C(Cc1c[nH]c2ccccc12)NC(C)=O (stereo unspecified)	none
COC(=O)N/N=C\C=C\c1ccc2c(c1)OCO2	none
Nc1ccccc1NC(=O)c1ccccc1	hgDAF12 agonist 27, DAX1 inh-1 7.4, DAX1 inh-2 4.3 | hgDAF12 ag 51 | LXRb DAF12 ctr inactive
Brc1ccc(-c2csc(N3CCCCCC3)n2)cc1	none
COc1ccc(CN(C2CCCC2)S(=O)(=O)c2cc(Br)ccc2Br)c(OC)c1	none (no result: DAX1 inh-1)
O=[N+]([O-])c1ccc(CSc2nc3ccccc3[nH]2)cc1	none
Cc1ccccc1NC(=S)NC1CCN(Cc2ccccc2)CC1	none
c1ccc2[nH]c(NCc3ccc4c(c3)OCO4)nc2c1	hgDAF12 agonist 13.6 | hgDAF12 ag inactive | LXRb DAF12 ctr inactive
O=C(O)C1CCCN(C(=O)/C=C/c2ccccc2)CC1 (stereo unspecified)	none (no result: DAX1 inh-1)
Cc1ccc(Nc2cc(-n3cccn3)ncn2)c(C)c1	hgDAF12 agonist 15 | hgDAF12 ag 12 | LXRb DAF12 ctr inactive
COc1ccc([C@@]23CCN=C2c2[nH]c4ccccc4c2CCN3)c(N)c1	none (no result: DAX1 inh-1, DAX1 inh-2)
C(=C\c1ccccc1)/C=N/Nc1nc2ccccc2[nH]1	hgDAF12 agonist 15 | hgDAF12 ag 17 | LXRb DAF12 ctr inactive
O=C1NC(Cc2cnc[nH]2)C(=O)N2CCCC12 (stereo unspecified)	none (no result: DAX1 inh-1)
Cn1c(SCC(=O)c2ccccc2)ncc(C(=O)Nc2ccccc2)c1=O	none
CCN1CCN(c2ncnc3c2cnn3-c2ccccc2)CC1	none
CC1CCC(NC(=O)C2CCC(CNS(=O)(=O)c3ccc4c(c3)C(C)(C)C(=O)N4C)CC2)CC1 (stereo unspecified)	none (no result: DAX1 inh-1)
O=C(N/N=C/C(Cl)=C\c1ccccc1)c1cccs1	hgDAF12 agonist 17.9, ssDAF12 agonist 1.4 | hgDAF12 ag 15.8 | LXRb DAF12 ctr inactive
COCCNC(=O)CN(Cc1ccc(OC)cc1)C(=O)CCC(=O)Nc1nccs1	none
C/C(=N\Nc1ccc([N+](=O)[O-])cc1)c1ccc(O)cc1	hgDAF12 agonist 16 (no result: DAX1 inh-1) | hgDAF12 ag inactive | LXRb DAF12 ctr inactive
CCn1c(C(C)NC(=O)c2cccs2)nc2ccccc21 (stereo unspecified)	none
Nc1ccccc1N=Cc1ccc(-c2cccc(Cl)c2)o1	hgDAF12 agonist 22, ssDAF12 agonist 1.3 | hgDAF12 ag 15 | LXRb DAF12 ctr inactive
O=C(Nc1ccc2nc3n(c(=O)c2c1)CCCC3)c1ccccc1F	none
COC(=O)c1sc2nc3c(cc2c1N)COC(C)(C)C3	hgDAF12 agonist 16.5, DAX1 inh-2 4.0 | hgDAF12 ag 16.9 | LXRb DAF12 ctr inactive
CC(C)(C)C(=O)N/C(N)=N/c1nc2ccccc2o1	hgDAF12 agonist 13, ssDAF12 agonist 1.5, DAX1 inh-1 4.8 | hgDAF12 ag 15 | LXRb DAF12 ctr inactive
COc1ccc(OCc2cc(C(=O)N3CCCN(C(C)=O)CC3)no2)c(Cl)c1	none
CC(C)CC(NC(=O)OCc1ccccc1)C(=O)NCC(=O)NCC(=O)OCc1ccccc1 (stereo unspecified)	none (no result: DAX1 inh-1)
Brc1ccc(-c2csc(N3CCOCC3)n2)cc1	hgDAF12 agonist 19.3, DAX1 inh-1 7.5, DAX1 inh-2 4.1 | hgDAF12 ag 11.2 | LXRb DAF12 ctr inactive
CC(C)Oc1cccc(-c2csc(N3CCC(C(N)=O)CC3)n2)c1	hgDAF12 agonist 14.5 (no result: DAX1 inh-1, DAX1 inh-2) | hgDAF12 ag inactive | LXRb DAF12 ctr inactive
Cc1ccc(NC(=O)c2cc(C)on2)cc1	hgDAF12 agonist 15 | hgDAF12 ag inactive | LXRb DAF12 ctr inactive
CCOC(=O)c1ccc2nc3c(cc2c1)CCS3	hgDAF12 agonist 15.6 | hgDAF12 ag 11.3 | LXRb DAF12 ctr inactive
O=C(c1cccc(F)c1F)N1CCCC(c2nc(-c3cccs3)no2)C1 (stereo unspecified)	none (no result: DAX1 inh-1)
COC(=O)c1ccc(COc2cc(O)c3c(c2)OC(C)(C)CC3=O)cc1	none
